The campaign covered roughly 190,000 compounds. About 1,300 (0.68%) were called active. No stated cut-off is given here; in the data, active means inhibition above about 50%; inactive means the rest. Only a selection was taken, and actives are over-represented in it overall.
Molecular target: Mannose-6-phosphate isomerase (Homo sapiens) (UniProt P34949)
Experiment: human PMI inhibitors, high substrate, primary screen, biochemical, fluorescence intensity, high mannose 6-phosphate (AID 1220)
Conditions: recombinant PMI enzyme, coupled fluorescence intensity; at 20 µM; hits give high values

Mannose-6-phosphate isomerase (Homo sapiens), sequence (P34949 whole entry, looked up): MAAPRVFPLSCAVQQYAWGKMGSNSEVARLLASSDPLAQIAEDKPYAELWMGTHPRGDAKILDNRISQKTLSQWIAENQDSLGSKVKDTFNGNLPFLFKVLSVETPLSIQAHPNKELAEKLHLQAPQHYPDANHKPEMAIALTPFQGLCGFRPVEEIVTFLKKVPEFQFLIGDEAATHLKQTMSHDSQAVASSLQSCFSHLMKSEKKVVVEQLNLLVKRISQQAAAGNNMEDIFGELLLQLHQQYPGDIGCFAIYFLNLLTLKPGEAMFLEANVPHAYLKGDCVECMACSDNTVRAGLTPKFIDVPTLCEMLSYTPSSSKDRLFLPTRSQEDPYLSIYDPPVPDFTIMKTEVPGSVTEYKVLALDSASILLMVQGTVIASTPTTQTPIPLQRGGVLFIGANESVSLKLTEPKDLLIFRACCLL

| SMILES | inhibition |
| --- | --- |
| C=CCc1cccc(/C=N/NC(=O)CNc2ccccc2OC)c1O | -20.8% (inactive) |
| O=C(Nc1ccccc1)C1=C[C@H](c2ccc(Br)cc2)C[C@H](OCc2ccc(CO)cc2)O1 | 13.9% (inactive) |
| COc1ccc(C(=O)ON=C2C=C(C)C(=O)C(C)=C2)cc1 | 40.1% (inactive) |
| COc1ccc(Cc2nc(-c3ccc(-n4cccc4)cc3)no2)cc1 | -0.1% (inactive) |
| CCN=c1scc(C)n1/N=C/c1cc(Br)c(O)c(Br)c1 | -6.2% (inactive) |
| Cc1nc2sccn2c1P(c1c(C)nc2sccn12)c1c(C)nc2sccn12 | -5.7% (inactive) |
| O=C1NC(=S)S/C1=C/c1ccc(N2CCOCC2)o1 | -14% (inactive) |
| COc1cccc(CNc2ccc(N3CCC(C)CC3)cc2)c1OC | 63.1% (active) |
| CCOC(=O)c1sc2ncnc(N3CCN(CC)CC3)c2c1C | -2.6% (inactive) |
| Cc1cccc2cn[nH]c12 | -8.9% (inactive) |
| Cc1[nH][nH]c(=O)c1C(c1c(C)[nH][nH]c1=O)c1cn(Cc2ccc(Cl)c(Cl)c2)c2ccccc12 | 58% (active) |
| COc1ccc(Cl)c(NC(=O)Cn2nnc(-c3ccccc3N)n2)c1 | -3.6% (inactive) |
| COc1cc2c(cc1OC)CN(C(=O)CSc1nnc(C)s1)CC2 | -13.4% (inactive) |
| Nc1nc(-c2ccc(Cl)cc2)c(S(=O)(=O)c2ccccc2)s1 | -1.5% (inactive) |
| Nc1ccc(NC(=O)c2ccco2)c(Cl)c1 | -1.2% (inactive) |
| O=c1c2cc(Br)ccc2nc(-c2ccc([N+](=O)[O-])cc2)n1O | -16.5% (inactive) |
| CC(C)c1cc(NC(=O)c2ccccc2)cc(C(C)C)c1O | 8.4% (inactive) |
| C=CCn1c(O)c(CN2CCN(Cc3ccccc3)CC2)c(C)c(C#N)c1=O | 15.6% (inactive) |
| O=c1c2[nH]c3ccccc3c2ncn1Cc1ccccn1 | 1.8% (inactive) |
| CCN(CC)C(=O)Cn1cc(S(=O)(=O)CC(=O)Nc2ccc3c(c2)OCCO3)c2ccccc21 | 1.2% (inactive) |
| Cc1c(NC(=O)CN2CCN(c3ccc(F)cc3)CC2)c(=O)n(-c2ccccc2)n1C | 5.8% (inactive) |
| O=C(O)CCCNc1cc(N2CCC3(CC2)OCCO3)c2noc3c2c1C(=O)c1ccccc1-3 | 54.1% (active) |
| N#CC1=C(N)OC2=C(C(=O)CCC2)C1c1ccsc1 (centres undefined) | -1.2% (inactive) |
| COc1cc(/C=N/NC(=O)[C@H](Cc2c[nH]c3ccccc23)NC(=O)OCC(C)C)cc([N+](=O)[O-])c1O | 14.5% (inactive) |
| CCCCNC(=S)Nc1cccc2cnccc12 | 3.6% (inactive) |
| O=[N+]([O-])c1ccc(O)c(C=Nc2ccc3oc(Cc4ccc(Cl)cc4)nc3c2)c1 | 61.1% (active) |

| SMILES | inhibition |
| --- | --- |
| OCCNC(=S)Nc1ccc(Oc2ccccc2)cc1 | 2.2% (inactive) |
| COc1ccc(Nc2ccccc2N)cc1 | 3.8% (inactive) |
| O=C1CN(C(=O)c2cc(Br)c(Br)s2)c2ccccc2N1 | 61.5% (active) |
| CC1CCN(S(=O)(=O)c2ccc(C(=O)OCc3ccc4c(c3)OCO4)cc2)CC1 | -5.5% (inactive) |
| Cc1coc2c1c(C)cc1oc(=O)c(Cc3ccccc3)c(C)c12 | -11.6% (inactive) |
| CC(C)CSc1n[nH]c(N)n1 | -6.6% (inactive) |
| CNC(=O)c1ccc(-c2sc3nc(N4CCOCC4)c4c(c3c2N)CCCC4)o1 | 55.4% (active) |
| CCOC(=O)c1cnc2c(C#N)c(C)nn2c1-c1ccccc1 | 3.5% (inactive) |
| CCSc1nnc(-c2ccccc2N)c(=O)[nH]1 | -2% (inactive) |
| Cc1ccc2cccc(OCC(=O)N3CC(C)CC(C)C3)c2n1 (centres undefined) | 26.7% (inactive) |
| CCCCn1c2nc3ccccc3nc2c2c(=O)n(CCC)cnc21 | 7.3% (inactive) |
| O=C(O)C1Sc2[nH]c(=O)sc2C2c3ccc(O)cc3OC(=O)C12 (centres undefined) | 55.1% (active) |
| Cc1ccc(C)c(OCC(=O)N/N=C/c2ccsc2)c1 | 3% (inactive) |
| CCOc1cc(NC(=S)NCC2CCCO2)c(OCC)cc1NC(=O)c1ccc(C)cc1 (centres undefined) | 58.2% (active) |
| CC1=C(C(=O)N2CCOCC2)C(c2cccc(C)c2)NC(=S)N1 (centres undefined) | -12.7% (inactive) |
| COc1cccc(CN2CCNC(=O)C2CC(=O)NCCn2ccc3ccccc32)c1OC (centres undefined) | 51.1% (active) |
| CCc1cc(C(=O)N2CCCC(CCC(=O)NCc3cccc(OC)c3)C2)no1 (centres undefined) | -5.8% (inactive) |
| COc1cc(/C=C(\C#N)c2nc3ccccc3s2)cc([N+](=O)[O-])c1O | 71.2% (active) |
| CCN1CCN(c2cc(C)c3cc(NC(=S)N4CCOCC4)ccc3n2)CC1 | 13.3% (inactive) |
| O=C(CSc1ccc(-c2ccc(F)cc2)nn1)N1CCCc2ccccc21 | 13.5% (inactive) |
| Cc1ccc(N(C(=O)C2CCCO2)C2C=CS(=O)(=O)C2)cc1Cl (centres undefined) | 0.2% (inactive) |
| COC(=O)C1=C(C)N(C)C(=O)NC1c1ccc(O)c(Cl)c1 (centres undefined) | 3.8% (inactive) |
| O=C(CSc1nnc(-c2cccs2)n1-c1ccccc1)NCC1CCCO1 (centres undefined) | 5.8% (inactive) |
| Cc1nc(NCC2CCCO2)c2nnn(Cc3ccccc3)c2n1 (centres undefined) | -3% (inactive) |
| Cc1nnc(SCC(=O)NC2CCCCC2)n(N)c1=O | -2.5% (inactive) |
| CO/N=C/CC(=O)c1cnc(-c2ccc(Cl)cc2)s1 | 53.8% (active) |

| SMILES | inhibition |
| --- | --- |
| CN(C)CC/C=C1\c2ccccc2Sc2ccc(Cl)cc21 | -12.5% (inactive) |
| Cc1csc(NC(=O)c2ccccc2[N+](=O)[O-])n1 | -6.4% (inactive) |
| O=[N+]([O-])c1cc(-c2ncccn2)cs1 | -6.6% (inactive) |
| CN(C)C=Nc1ccc2nn(-c3ccccc3)nc2c1 | 60.2% (active) |
| COc1ccc(CCNC(=O)CN2C(=O)NC(C)(c3ccc([N+](=O)[O-])cc3)C2=O)cc1 (centres undefined) | -0.6% (inactive) |
| COC(=O)c1ccc(CSc2cc(C)c3cc(C)cc(C)c3n2)o1 | -4.5% (inactive) |
| COC(=O)c1ccc(Sc2ccc(C)cc2)c(N)c1 | 9.7% (inactive) |
| Cc1ccc(C(=O)NCc2ccco2)cc1S(=O)(=O)Nc1cccc(C)c1C | 0.8% (inactive) |
| CCOc1cc(NC(=S)NCC2CCCO2)c(OCC)cc1NC(=O)c1cccc(F)c1 (centres undefined) | 53.7% (active) |
| O=C(O)c1cccc(NC2=C(Cl)C(=O)c3ccccc3C2=O)c1 | 39.9% (inactive) |
| CCc1nc(Nc2ccc3c(c2)OCO3)c2oc3ccccc3c2n1 | 23% (inactive) |
| N#CC1=C(N)Oc2cc(O)ccc2C1c1ccccc1 (centres undefined) | 7.4% (inactive) |
| Cc1ccc2cccc(OC(=O)/C=C\c3ccccc3)c2n1 | 60.1% (active) |
| CC(C)CCNc1nc(N2CCCC2)c2c(c1C#N)CCN(C)C2 | 14.4% (inactive) |
| COc1cc(NCCCCCCCN)c2ncccc2c1 | 50.3% (active) |
| Cc1cc2n(n1)SC(Nc1ccccc1)N2 (centres undefined) | -0.8% (inactive) |
| CCN(CC)c1ccc(C=Nc2ccccc2)c(O)c1 | 61.8% (active) |
| COc1cccc(CN2CCNC(=O)C2CC(=O)NCc2cn3ccccc3n2)c1OC (centres undefined) | 7.8% (inactive) |
| CCNc1nc(NC(C)C)nc(N(n2cnnc2)S(=O)(=O)c2ccc(C)cc2)n1 | 5.3% (inactive) |
| NNc1ccc2c(C(F)(F)F)cc(C(F)(F)F)nc2n1 | -7.7% (inactive) |
| Cc1ccc(NC(=S)Nc2ccc3cn[nH]c3c2)cc1C | 15.4% (inactive) |
| O=C(Cc1ccc(Cl)cc1)Nc1cccc(S(=O)(=O)Nc2ccccc2F)c1 | 10.4% (inactive) |
| O=C(CSc1ncccc1C(=O)O)c1ccccc1 | -60.9% (inactive) |
| CCOC(=O)N1CCN(Cc2c(NC(=O)c3ccco3)sc(C)c2C)CC1 | 3.6% (inactive) |
| Oc1ccc(CN2CCCCC2)c2cccnc12 | 50.5% (active) |
| CCOc1cc(NC(=S)Nc2ccccc2)c(OCC)cc1NC(=O)c1ccccc1 | 7.3% (inactive) |

| SMILES | inhibition |
| --- | --- |
| CCC(Sc1nc(C)cc(C)n1)C(=O)Nc1cc(C)on1 (centres undefined) | -8.4% (inactive) |
| COc1ccccc1OCC(=O)Nc1ccccn1 | 1.4% (inactive) |
| Cc1ccc(-c2nnc(SCC(=O)NNC(=O)COc3ccccc3C)n2C)cc1 | 3.3% (inactive) |
| N#CC(=C=[N-])C1=C(C#N)C(c2ccccc2F)C([n+]2ccccc2)C(O)(C2CC2)N1 (centres undefined) | 21.1% (inactive) |
| Cc1cccc(NC(=O)CS(=O)(=O)c2cn(C)c3ccccc23)c1 | 17.7% (inactive) |
| CN(C)C(=C(C#N)C#N)N1CCN(c2ccc(Cl)c(Cl)c2)CC1 | 6.1% (inactive) |
| COC(=O)C1=C(C)N(Cc2ccco2)C(=O)/C1=C\c1ccc(N(C)C)cc1 | 19.7% (inactive) |
| CCOC(=O)c1ccc(NC(=O)CSc2nnc(CNc3ccc(OC)cc3)n2C)cc1 | 53.5% (active) |
| CN1CN(C)c2cccc3cccc1c23 | 48.7% (inactive) |
| Cn1ccnc1Sc1cc(NCCCO)c([N+](=O)[O-])c2nonc12 | 24.2% (inactive) |
| CC1CCN(c2ccccc2N)CC1 | 2% (inactive) |
| COc1ccc2c(c1)CCC1C2=NN(/C(C)=C/C(C)=O)C1c1cccc(F)c1 (centres undefined) | 44.4% (inactive) |
| O=[N+]([O-])c1ccccc1S(=O)(=O)N1CCN(Cc2cc3c(cc2O)OCO3)CC1 | 59.2% (active) |
| CCOc1ccccc1NS(=O)(=O)c1c(C)noc1C | 54.2% (active) |
| O=C(NCc1cccs1)N[C@@H](Cc1ccccc1)C(=O)O | -2.3% (inactive) |
| CCC(C)(C(=O)NC1CCCCC1)N(C(=O)C1CCC(=O)N1)c1ccc(C)cc1 (centres undefined) | -0.7% (inactive) |
| CCOc1cc(CNCc2ccncc2)cc(Br)c1OCc1ccc(F)cc1 | 5.1% (inactive) |
| Cc1csc(=Nc2cccnc2)n1Cc1ccco1 | 2.8% (inactive) |
| Cc1cc(=O)n(CCCO)c(O)c1C#N | 37.6% (inactive) |
| CCOC(=O)c1cc2c(ccn2C)n1Cc1ccccc1Cl | 50.5% (active) |
| Cc1cc(C)n(-c2ccc(C(=O)O)cc2)n1 | 30.6% (inactive) |
| Cc1ccc(C2C3CN(C(C)C)CC=C3C(C#N)=C(N)C2(C#N)C#N)cc1 (centres undefined) | 24.4% (inactive) |
| CC(=O)NC(=S)Nc1sc2c(c1C(N)=O)CCC(C)C2 (centres undefined) | -3% (inactive) |
| COc1cc(/C=C(\C#N)C(=O)c2c[nH]c3ccccc23)cc(OC)c1O | 70% (active) |
| O=C(COC(=O)Cc1ccccc1[N+](=O)[O-])NC1CCCC1 | 55.4% (active) |
| Cn1nnnc1NCc1ccc(Cl)cc1 | -7.1% (inactive) |

From PubChem BioAssay AID1220 (Sanford-Burnham Center for Chemical Genomics, 2008)
